# Assays:
# [1] = test system: Human papillomavirus type 1a protein E7 (residues 44-93); experiment: HPV1a E7 fragment binders on microarrays, primary screen, biochemical, small-molecule microarray, residues 44-93, 635 nm fluorescence (AID 1108); settings: small-molecule microarray binding, fluorescence 635 nm; higher = more signal;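 note: E7 fragment applied at 1 µg/mL in TBST for 1 h at 4 C; score combines spot fluorescence with its signal to noise ratio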
# [2] = modulators of HCV replicon luciferase signal, primary screen, HCV replication inhibitor project, Huh7 cells, luciferase reporter (AID 1109); settings: 48 h, higher = more signal;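 note: huh7 hepatoma cells harbouring a luciferase neomycin HCV replicon reporter; luciferase luminescence as measure of HCV replicon replication; test concentration not given here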
# [3] = target: Left-right determination factor 2 (Homo sapiens) (UniProt O00292); experiment: LEFTY2 binders on small-molecule microarrays, primary screen, biochemical, small-molecule microarray, 635 nm fluorescence scan (AID 1110); settings: LEFTY2 binding, higher = more signal
# Sequence of Left-right determination factor 2 (Homo sapiens) (O00292 whole entry, looked up): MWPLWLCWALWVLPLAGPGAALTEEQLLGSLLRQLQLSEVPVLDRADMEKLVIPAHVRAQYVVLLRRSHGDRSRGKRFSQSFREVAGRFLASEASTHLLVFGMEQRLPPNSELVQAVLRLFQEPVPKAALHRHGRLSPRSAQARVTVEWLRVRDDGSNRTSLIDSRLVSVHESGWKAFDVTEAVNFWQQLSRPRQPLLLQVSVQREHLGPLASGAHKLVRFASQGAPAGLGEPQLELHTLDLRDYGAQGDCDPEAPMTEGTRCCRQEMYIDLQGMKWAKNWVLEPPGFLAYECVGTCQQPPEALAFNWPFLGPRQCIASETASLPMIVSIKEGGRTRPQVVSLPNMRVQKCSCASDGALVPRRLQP
# [4] = target: Calmodulin-1 (Homo sapiens) (UniProt P0DP23); experiment: CALM1 binders on microarrays, EGTA buffer, profiling panel, biochemical, small-molecule microarray, Cy5-labelled CALM1 (AID 1111); settings: Cy5-CALM1 binding fluorescence, higher = more signal;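 note: labelled calmodulin applied in Tris saline Tween buffer holding calcium plus EGTA and DTT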
# [5] = target: Calmodulin-1 (Homo sapiens) (UniProt P0DP23); experiment: calcium-bound CALM1 binders on microarrays, profiling panel, artefact control for SMM control-protein annotation, biochemical, small-molecule microarray, Cy5-labelled CALM1, plus calcium (AID 1112); settings: Cy5-CALM1 binding fluorescence, higher = more signal;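 note: score merges spot fluorescence with signal to noise from triplicate slides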
# [6] = small-molecule microarray binders of probe aWnt5a, primary screen, biochemical, biotinylated probe, 635/667 nm fluorescence (AID 1113); settings: higher = more signal;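 note: score merges 667 nm fluorescence intensity with signal-to-noise per printed feature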
# [7] = small-molecule microarray binders of probe aShh, primary screen, biochemical, biotinylated probe, 635/667 nm fluorescence (AID 1114); settings: higher = more signal;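 note: probe is biotin-labelled aShh protein from a stem cell growth factor screen; measures binding of labelled protein to compounds printed on the slide; score merges feature fluorescence at 667 nm with signal-to-noise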
# [8] = small-molecule microarray binders of probe aNog, primary screen, biochemical, biotinylated probe, 635/667 nm fluorescence (AID 1115); settings: higher = more signal;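 note: probe is biotinylated aNog protein used at 0.15 µg/mL for 1 h at 4 C; z-score combines 667 nm fluorescence of each spot with its signal to noise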
# [9] = target: Torsin-1A-interacting protein 1 (Homo sapiens) (UniProt Q5JTV8); experiment: LAP1 binders from COS7 cell lysate, primary screen, small-molecule microarray, 635/667 nm fluorescence (AID 1116); settings: COS7-hLAP1 lysate binding, 635 nm fluorescence, higher = more signal
# Sequence of Torsin-1A-interacting protein 1 (Homo sapiens) (Q5JTV8 whole entry, looked up): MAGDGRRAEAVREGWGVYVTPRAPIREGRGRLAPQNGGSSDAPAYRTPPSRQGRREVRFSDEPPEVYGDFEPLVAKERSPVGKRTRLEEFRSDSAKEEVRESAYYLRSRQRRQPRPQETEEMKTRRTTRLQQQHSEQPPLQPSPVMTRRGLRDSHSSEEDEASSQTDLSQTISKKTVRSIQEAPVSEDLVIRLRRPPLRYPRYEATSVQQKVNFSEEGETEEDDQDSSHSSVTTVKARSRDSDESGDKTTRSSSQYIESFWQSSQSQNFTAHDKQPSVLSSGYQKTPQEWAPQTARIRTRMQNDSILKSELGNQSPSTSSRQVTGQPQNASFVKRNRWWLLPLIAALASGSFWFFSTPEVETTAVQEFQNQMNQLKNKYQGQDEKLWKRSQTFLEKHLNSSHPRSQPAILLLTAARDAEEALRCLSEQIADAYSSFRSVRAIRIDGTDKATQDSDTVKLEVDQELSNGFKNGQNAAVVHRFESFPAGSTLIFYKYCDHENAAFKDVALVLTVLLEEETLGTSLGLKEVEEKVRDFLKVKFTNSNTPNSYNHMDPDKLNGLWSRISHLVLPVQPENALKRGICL
# [10] = target: Alpha-bungarotoxin (Bungarus multicinctus) (UniProt P60615); experiment: alpha-bungarotoxin binders on microarray, profiling panel, artefact control for SMM control protein annotation, biochemical, small-molecule microarray, Alexa647 label, 635/667 nm fluorescence (AID 1117); settings: alpha-BTX-A647 binding fluorescence, higher = more signal
# Sequence of Alpha-bungarotoxin (Bungarus multicinctus) (P60615 whole entry, looked up): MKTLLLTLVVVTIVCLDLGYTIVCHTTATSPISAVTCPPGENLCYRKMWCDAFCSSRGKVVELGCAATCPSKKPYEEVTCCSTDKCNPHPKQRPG
Compound,composite z-score [1],z-score [2],composite z-score [3],composite z-score [4],composite z-score [5],composite z-score [6],composite z-score [7],composite z-score [8],composite z-score [9],composite z-score [10]
O=C1CCCC=C1C(O)C1CCCCC1 (stereo not given),-0.64,0.108,-0.0231,-0.583,-0.389,0.0088,-0.186,-0.134,-0.207,-0.268
CCOC(=O)[C@H](Cc1ccccc1)NC(=O)CCC1CC(OC(=O)NCCc2ccc(F)cc2)CC2(CCCC(COC(=O)NCc3cccc(C(F)(F)F)c3)O2)O1 (stereo not given in full),1.3,-1.8,0.763,1.43,0.465,-0.154,-0.221,0.0498,0.109,1.04
CCOC(=O)[C@H](CC(C)C)NC(=O)CCC1CC(OC(=O)NCCc2ccc(F)cc2)CC2(CCCC(COC(=O)NCCOC)O2)O1 (stereo not given in full),1.34,-0.694,1.12,0.217,-0.119,-0.176,-0.0769,-0.438,0.461,0.411
CCCNC(=O)OC[C@H]1O[C@H](CCON=C2c3cc(OC)ccc3O[C@H](c3cccc(OC)c3)[C@H]2O)C=C[C@@H]1Oc1ccc(OC)cc1,0.523,-3.02,0.322,0.571,0.0967,-0.187,-0.0035,-0.239,1.28,1.2
CCOC(=O)CCN1C(=O)[C@H]2[C@H]3[C@H](O)[C@H](O)CC(=NNC(=O)OCC)[C@H]3CC[C@H]2C1=O,-0.0248,-2.37,0.679,-0.842,-1.67,-0.1,-0.0626,0.121,-0.0184,-0.798
C[C@@H](c1ccccc1)N1C(=O)[C@H]2[C@H]3[C@H](O)[C@H](O)CC(=NNC(=O)OCc4ccccc4)[C@@H]3CC[C@H]2C1=O,-0.347,-1.01,1.17,-1.16,-1.94,-0.158,0.0062,-0.545,-0.043,-0.716
CCOC(=O)CCN1C(=O)[C@H]2[C@H]3[C@H](O)[C@H](O)CC(=NOCC(C)C)[C@@H]3CC[C@H]2C1=O,-0.998,-0.488,1.01,-1.92,-1.74,-0.284,-0.0471,-0.255,-0.202,-0.799
COC(=O)[C@@H]1CC[C@H](C)[C@@H](c2ccc(Br)cc2)N1C[C@H](O)CN=[N+]=[N-],0.0343,-0.0104,0.346,0.0364,0.123,0.14,-0.0243,-0.183,-0.133,0.426
CCc1cc2c(nc1CC)CCN(CCC(C)=NO[C@@H]1O[C@H](COC(C)=O)[C@@H](OC(C)=O)[C@H](OC(C)=O)[C@H]1OC(C)=O)C2,1.31,-0.998,1.3,-0.199,-0.502,0.0251,-0.291,-0.152,2.85,1.01
COC(=O)[C@H](C)NC(=O)CCC1CC(OC(=O)NCc2cccc3ccccc23)CC2(CCCC(COC(=O)NCCOc3ccccc3)O2)O1 (stereo not given in full),1.33,-0.682,0.43,1.33,-0.232,-0.251,-0.138,-0.559,0.347,0.862
CCN1C(=O)[C@H]2[C@H]3[C@H](O)[C@H](O)CC(=NNC(=O)OCc4ccccc4)[C@H]3CC[C@H]2C1=O,0.663,-0.0788,0.227,-0.307,-0.767,-0.0459,0.0637,-0.452,0.185,0.504
COc1cccc([C@H]2Oc3ccc(OC)cc3C(=NOCC[C@@H]3C=C[C@H](OC(C)=O)[C@@H](COC(C)=O)O3)[C@@H]2O)c1,0.687,-0.544,0.492,-0.547,-0.314,-0.0865,-0.0553,0.197,0.786,0.635
CC(C)=CCCC(C)=CCON=C1C[C@@H](O)[C@@H](O)[C@@H]2[C@@H]3C(=O)N(c4cccc(Oc5ccccc5)c4)C(=O)[C@@H]3CC[C@H]12,1.32,0.237,0.323,0.322,0.321,-0.148,0.0483,-0.0129,0.173,-0.0168
COc1ccc(COC(=O)NN=C2C[C@@H](O)[C@@H](O)[C@@H]3[C@@H]4C(=O)N(C(C)(C)C)C(=O)[C@@H]4CC[C@@H]23)cc1,0.653,-0.828,1.27,1.19,-0.306,-0.0566,-0.0626,0.0498,0.207,0.751
COC(=O)CC=C[C@@H](C)[C@@H](C=NOC[C@@H](O)[C@H]1O[C@@H]2OC(C)(C)O[C@@H]2[C@H]1O)OC,0.416,-0.594,0.638,-0.139,-0.565,-0.012,-0.0035,-0.234,0.422,0.265
CC(=O)OC[C@H]1O[C@@H](ON=C(C)C)[C@H](OC(C)=O)[C@@H](OC(C)=O)[C@@H]1OC(C)=O,-2.02,-0.563,0.207,-0.862,-0.678,-0.0459,-0.13,-0.345,-0.958,-1.3
O=C1[C@H]2[C@H]3[C@H](O)[C@H](O)CC(=NO[C@@H]4O[C@H](CO)[C@@H](O)[C@H](O)[C@H]4O)[C@@H]3CC[C@H]2C(=O)N1C1CCCCC1,0.578,-0.0851,0.616,0.159,-0.616,0.0101,-0.0593,-0.198,0.0912,0.0069
CSCC[C@@H]1NC(=O)CC=C[C@@H](C)COC(=O)[C@H](C)COC1=O,-1.63,0.894,1.71,-2.28,-3.17,-0.286,-0.0035,-0.321,0.443,-1.96

Compound,composite z-score [1],z-score [2],composite z-score [3],composite z-score [4],composite z-score [5],composite z-score [6],composite z-score [7],composite z-score [8],composite z-score [9],composite z-score [10]
COC(=O)[C@H](C)NC(=O)CCC1CC(OC(=O)NCc2cccc3ccccc23)CC2(CCCC(COC(=O)NCc3ccccc3)O2)O1 (stereo not given in full),1.15,-0.922,0.648,0.426,-0.543,-0.0721,-0.206,-0.495,0.177,0.389
CCc1cc2c(nc1CC)CCN(CCC(C)=NOCC[C@@H]1C=C[C@H](OC(C)=O)[C@@H](COC(C)=O)O1)C2,1.11,-0.879,0.879,-0.307,-1.2,0.0209,-0.167,-0.4,1.01,0.147
CCc1cc2c(nc1CC)CCN(CCC(C)=NOC(C)CN1CCCCc3nc(C)c(C)cc31)C2 (stereo not given),1.38,-4.08,0.772,0.499,0.455,-0.0735,0.0639,-0.1,0.272,0.946
O=C(NN=C1C[C@@H](O)[C@@H](O)[C@@H]2[C@@H]3C(=O)N(Cc4ccccc4)C(=O)[C@@H]3CC[C@H]12)OCc1ccccc1,-0.401,0.0011,0.524,-0.293,-0.406,-0.124,-0.2,0.0313,0.305,-0.016
CO[C@H]1COC(=O)CCC[C@H](C)[C@@H](OC)COC(=O)CC=C[C@@H]1C,-0.431,-1.63,0.966,-0.946,-1.1,-0.191,-0.0248,-0.267,0.387,0.0355
CCc1cc2c(nc1CC)CCN(CCC(C)=NOC[C@@H](C)[C@H](OCc1ccccc1)C(C)C)C2,-0.461,-1.14,-0.964,-1.3,-0.139,-0.247,-0.0035,-0.411,-0.667,-0.86
COC(=O)[C@H](C)NC(=O)CCC1CC(OC(=O)NCc2cccc3ccccc23)CC2(CCCC(COC(=O)NCc3cccc(C(F)(F)F)c3)O2)O1 (stereo not given in full),1.32,-0.548,0.925,1.1,0.269,-0.0384,-0.138,-0.23,0.208,0.292
CCN1C(=O)[C@H]2[C@H]3[C@H](O)[C@H](O)CC(=NO[C@@H]4O[C@H](COC(C)=O)[C@@H](OC(C)=O)[C@H](OC(C)=O)[C@H]4OC(C)=O)[C@@H]3CC[C@H]2C1=O,0.519,-0.835,0.671,-0.41,-0.564,0.0151,0.126,0.166,0.256,0.721
CC(=O)OC[C@H]1O[C@H](CC=NOC[C@@H](O)[C@H]2O[C@@H]3OC(C)(C)O[C@@H]3[C@H]2O)C=C[C@@H]1OC(C)=O,0.836,-0.041,0.439,0.699,0.249,-0.0735,0.179,-0.189,0.51,1.32
COc1ccc(OC[C@@H]2CC3[C@@H](c4ccc(Br)cc4)[C@H](C)CC[C@H]3C(=O)O2)cc1 (stereo not given in full),-0.722,-0.312,0.418,-0.991,-0.642,-0.158,-0.367,-0.0003,0.308,0.287
COC(=O)[C@@H]1CC[C@H](C)[C@@H](c2ccc(Br)cc2)N1,-1.28,-0.178,0.0281,-0.0261,0.394,0.0375,0.261,0.101,0.488,0.234
COC(=O)C(C(=O)OC)C1CCCC(=O)C1 (stereo not given),0.549,0.593,0.576,-0.385,-0.645,-0.104,-0.107,-0.0446,0.526,0.0087
COC(=O)CC=C[C@@H](C)[C@@H](C=NOC[C@@H](O)COCc1ccco1)NS(=O)(=O)c1ccc(C)cc1,-1.24,-0.42,1.04,-2.79,-2.64,-0.166,-0.162,-0.252,-0.435,-0.672
CCOC(=O)[C@H](CC(C)C)NC(=O)CCC1CC(OC(=O)NCc2ccc3c(c2)OCO3)CC2(CCCC(COC(=O)NCCC(C)C)O2)O1 (stereo not given in full),-0.527,0.752,0.0162,-0.344,-0.365,-0.184,-0.283,-0.295,0.0461,0.0789
CCOC(=O)[C@H](Cc1ccccc1)NC(=O)CCC1CC(OC(=O)NCc2cccc3ccccc23)CC2(CCCC(COC(=O)NCCc3ccccc3OC)O2)O1 (stereo not given in full),0.881,-1.06,0.584,0.38,-0.298,-0.195,0.191,-0.138,0.135,0.635
O=C1[C@H]2[C@H]3[C@H](O)[C@H](O)CC(=NOC[C@@H](O)COCc4ccco4)[C@@H]3CC[C@H]2C(=O)N1Cc1ccccc1,1.48,-0.114,1.19,-0.754,-1.55,-0.152,-0.0866,-0.529,0.77,0.238
CCOC(=O)CCN1C(=O)[C@H]2[C@H]3[C@H](O)[C@H](O)CC(=O)[C@@H]3CC[C@H]2C1=O,0.555,-0.408,0.657,0.0068,-0.135,-0.0924,-0.138,-0.252,0.597,0.321
CCOC(=O)[C@H](CC(C)C)NC(=O)CCC1CC(OC(=O)NCc2ccc3c(c2)OCO3)CC2(CCCC(COC(=O)NCc3ccccc3)O2)O1 (stereo not given in full),1.37,-0.0695,0.355,0.562,-0.158,0.0799,-0.153,-0.074,0.137,0.461
